# Results filed as inconclusive are left out. Calls of active or inactive are those of the source. How the source made its calls: active means hit-call score of the fitted dose curve at least 0.9, where 1 is the maximum; inconclusive means response in the unintended direction; inactive means score below 0.9.
# Experiments:
# [1] = molecular target: human Neuropeptide Receptor Y1 (NPY1), NPY1R (gene 4886) (UniProt P25929); assay: NVS_GPCR_hNPY1: NovaScreen (NVS) G Protein-Coupled Receptor Assay for human Neuropeptide Receptor Y1 (NPY1) (AID 2283276)
# Chain of human Neuropeptide Receptor Y1 (NPY1), NPY1R (gene 4886) (P25929 whole entry, looked up): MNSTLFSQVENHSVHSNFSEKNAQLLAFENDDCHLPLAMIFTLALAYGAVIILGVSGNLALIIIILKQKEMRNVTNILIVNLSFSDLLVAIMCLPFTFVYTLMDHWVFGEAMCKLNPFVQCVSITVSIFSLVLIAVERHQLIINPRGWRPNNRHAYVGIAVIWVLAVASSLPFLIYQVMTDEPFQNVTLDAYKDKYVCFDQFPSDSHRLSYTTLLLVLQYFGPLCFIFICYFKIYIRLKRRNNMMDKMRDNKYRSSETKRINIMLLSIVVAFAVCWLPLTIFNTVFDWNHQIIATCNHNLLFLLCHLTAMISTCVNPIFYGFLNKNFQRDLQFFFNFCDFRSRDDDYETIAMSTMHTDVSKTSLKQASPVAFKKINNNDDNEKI
# Procedure, shortened: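 Displacement of specific radioligand from NPY1 receptor of SK-N-MC origin, read by filtration and scintillation after 1 h. Compounds first tested at 25 uM in duplicate, then actives in concentration series; signal loss relative to DMSO.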
# [2] = molecular target: human Neurokinin, NK2 Receptor, TACR2 (gene 6865) (UniProt P21452); assay: NVS_GPCR_hNK2: NovaScreen (NVS) G Protein-Coupled Receptor Assay for human Neurokinin, NK2 Receptor (AID 2283278);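 further: actives reduce bound radioligand signal relative to DMSO baseline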
# Chain of human Neurokinin, NK2 Receptor, TACR2 (gene 6865) (P21452 whole entry, looked up): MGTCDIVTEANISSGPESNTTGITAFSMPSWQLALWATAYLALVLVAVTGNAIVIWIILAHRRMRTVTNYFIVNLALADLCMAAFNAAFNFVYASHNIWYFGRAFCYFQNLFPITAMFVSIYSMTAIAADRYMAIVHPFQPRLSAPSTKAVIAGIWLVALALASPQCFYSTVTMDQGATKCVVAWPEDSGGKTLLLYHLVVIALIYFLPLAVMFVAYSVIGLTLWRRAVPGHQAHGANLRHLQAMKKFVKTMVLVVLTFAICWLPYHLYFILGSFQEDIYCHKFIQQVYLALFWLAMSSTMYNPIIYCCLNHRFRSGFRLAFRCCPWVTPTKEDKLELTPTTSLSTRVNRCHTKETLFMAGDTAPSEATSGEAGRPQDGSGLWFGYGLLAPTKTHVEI
# Procedure, shortened: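 Cell-free radioligand binding using receptor protein extracted from CHO cells; readings taken 4 hours after chemical dosing by filter-based scintillation counting. Primary screen ran single concentration (25 uM) in duplicate; actives followed up in concentration series, loss-of-signal versus DMSO baseline.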
# [3] = molecular target: Beta-2 adrenergic receptor (Homo sapiens) (UniProt P07550); assay: NVS_GPCR_hAdrb2: NovaScreen (NVS) G Protein-Coupled Receptor Assay for human Adrenergic, Beta 2 Receptor (Adrb2) (AID 2283261)
# Procedure, shortened: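 Compounds screened in duplicate at 25 uM, then actives in concentration series. Human beta-2 receptor from CHO material, cell-free; radioligand displacement after 1 h measured by filtration and scintillation against DMSO baseline.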
# [4] = molecular target: human Dopamine Receptor D4.4 (DRD4.4), DRD4 (gene 1815) (UniProt P21917); assay: NVS_GPCR_hDRD4.4: NovaScreen (NVS) G Protein-Coupled Receptor Assay for human Dopamine Receptor D4.4 (DRD4.4) (AID 2283264)
# Chain of human Dopamine Receptor D4.4 (DRD4.4), DRD4 (gene 1815) (P21917 whole entry, looked up): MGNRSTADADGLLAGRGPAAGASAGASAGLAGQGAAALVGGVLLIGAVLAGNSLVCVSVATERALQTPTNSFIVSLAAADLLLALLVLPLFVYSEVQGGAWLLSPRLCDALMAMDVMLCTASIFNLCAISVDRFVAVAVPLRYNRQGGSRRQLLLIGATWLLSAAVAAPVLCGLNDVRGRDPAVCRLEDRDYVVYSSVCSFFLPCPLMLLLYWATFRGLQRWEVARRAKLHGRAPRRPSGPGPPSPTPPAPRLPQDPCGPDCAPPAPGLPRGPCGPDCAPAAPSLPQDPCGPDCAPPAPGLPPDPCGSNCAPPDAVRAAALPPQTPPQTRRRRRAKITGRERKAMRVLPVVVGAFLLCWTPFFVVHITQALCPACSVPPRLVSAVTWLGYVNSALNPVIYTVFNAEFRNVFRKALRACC
# Procedure, shortened: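 Filter-binding assay with a tritiated or iodinated ligand, cell-free receptor prepared from CHO, 1 hour. Loss of bound radioactivity versus DMSO; single 25 uM duplicate screen, then concentration-response for actives.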
# [5] = molecular target: human Adrenergic, Alpha 2c Receptor (Adra2C), ADRA2C (gene 152) (UniProt P18825); assay: NVS_GPCR_hAdra2C: NovaScreen (NVS) G Protein-Coupled Receptor Assay for human Adrenergic, Alpha 2c Receptor (Adra2C) (AID 2283259)
# Chain of human Adrenergic, Alpha 2c Receptor (Adra2C), ADRA2C (gene 152) (P18825 whole entry, looked up): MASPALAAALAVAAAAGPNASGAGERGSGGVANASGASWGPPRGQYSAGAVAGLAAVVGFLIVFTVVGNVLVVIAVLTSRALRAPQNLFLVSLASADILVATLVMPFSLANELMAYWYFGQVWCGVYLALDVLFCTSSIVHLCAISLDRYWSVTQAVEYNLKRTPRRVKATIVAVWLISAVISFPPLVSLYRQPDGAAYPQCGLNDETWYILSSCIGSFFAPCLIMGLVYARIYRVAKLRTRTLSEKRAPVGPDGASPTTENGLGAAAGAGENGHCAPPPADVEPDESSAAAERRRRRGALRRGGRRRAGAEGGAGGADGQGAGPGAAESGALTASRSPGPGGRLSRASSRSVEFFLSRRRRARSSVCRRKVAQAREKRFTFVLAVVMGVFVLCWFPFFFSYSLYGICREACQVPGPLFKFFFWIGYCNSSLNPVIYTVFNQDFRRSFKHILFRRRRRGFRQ
# Procedure, shortened: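 Screened first in duplicate at 25 uM, with actives then run as concentration series. Membranes from Sf9 cells were exposed for 1 h, and displacement of radioligand was counted after filtration, using DMSO as baseline.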
# [6] = molecular target: human Histamine 1 Receptor (H1), HRH1 (gene 3269) (UniProt P35367); assay: NVS_GPCR_hH1: NovaScreen (NVS) G Protein-Coupled Receptor Assay for human Histamine 1 Receptor (H1) (AID 2283268)
# Chain of human Histamine 1 Receptor (H1), HRH1 (gene 3269) (P35367 whole entry, looked up): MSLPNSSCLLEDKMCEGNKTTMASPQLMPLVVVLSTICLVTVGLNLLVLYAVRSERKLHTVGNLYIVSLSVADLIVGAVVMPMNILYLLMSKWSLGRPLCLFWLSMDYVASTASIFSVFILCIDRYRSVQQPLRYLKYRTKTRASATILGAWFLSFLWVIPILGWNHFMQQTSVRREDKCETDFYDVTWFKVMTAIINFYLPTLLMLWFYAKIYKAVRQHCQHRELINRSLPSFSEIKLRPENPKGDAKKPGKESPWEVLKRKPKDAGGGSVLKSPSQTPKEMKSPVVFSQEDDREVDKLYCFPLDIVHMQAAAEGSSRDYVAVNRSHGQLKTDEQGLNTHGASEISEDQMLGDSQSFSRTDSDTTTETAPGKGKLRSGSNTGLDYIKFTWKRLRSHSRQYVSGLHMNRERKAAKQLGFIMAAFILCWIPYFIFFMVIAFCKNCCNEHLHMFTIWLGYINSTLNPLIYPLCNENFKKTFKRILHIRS
# Procedure, shortened: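 Filter-based scintillation detection of radioligand binding to human H1, 1 h incubation; chemicals screened in duplicate at 25 uM, then concentration-response; signal loss relative to DMSO taken as activity.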
# [7] = molecular target: D(1A) dopamine receptor (Homo sapiens) (UniProt P21728); assay: NVS_GPCR_hDRD1: NovaScreen (NVS) G Protein-Coupled Receptor Assay for human Dopamine Receptor D1 (DRD1) (AID 2283269)
# Chain of D(1A) dopamine receptor (Homo sapiens) (P21728 whole entry, looked up): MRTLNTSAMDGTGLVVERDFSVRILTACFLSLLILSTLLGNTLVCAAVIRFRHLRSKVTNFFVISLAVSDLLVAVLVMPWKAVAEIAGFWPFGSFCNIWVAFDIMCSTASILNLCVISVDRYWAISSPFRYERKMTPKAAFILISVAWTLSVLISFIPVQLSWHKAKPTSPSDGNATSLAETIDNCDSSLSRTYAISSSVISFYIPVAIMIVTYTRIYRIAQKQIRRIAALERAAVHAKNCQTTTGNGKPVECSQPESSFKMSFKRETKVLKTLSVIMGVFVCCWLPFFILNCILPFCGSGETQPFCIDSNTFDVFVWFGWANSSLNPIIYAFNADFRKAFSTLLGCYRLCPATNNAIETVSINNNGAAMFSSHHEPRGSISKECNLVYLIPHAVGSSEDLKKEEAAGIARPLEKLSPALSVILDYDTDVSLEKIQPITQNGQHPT
# Procedure, shortened: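 Cell-free competition with radioligand, filter-trapped and scintillation-counted 1 h post-dose, using HEK293-derived human D1 preparation. Duplicate single-point testing at 25 uM first, then concentration series for actives; DMSO served as baseline, loss-of-signal scored.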
# [8] = molecular target: Muscarinic acetylcholine receptor M1 (Homo sapiens) (UniProt P11229); assay: NVS_GPCR_hM1: NovaScreen (NVS) G Protein-Coupled Receptor Assay for human Muscarinic, M1 Receptor (AID 2283270)
# Chain of Muscarinic acetylcholine receptor M1 (Homo sapiens) (P11229 whole entry, looked up): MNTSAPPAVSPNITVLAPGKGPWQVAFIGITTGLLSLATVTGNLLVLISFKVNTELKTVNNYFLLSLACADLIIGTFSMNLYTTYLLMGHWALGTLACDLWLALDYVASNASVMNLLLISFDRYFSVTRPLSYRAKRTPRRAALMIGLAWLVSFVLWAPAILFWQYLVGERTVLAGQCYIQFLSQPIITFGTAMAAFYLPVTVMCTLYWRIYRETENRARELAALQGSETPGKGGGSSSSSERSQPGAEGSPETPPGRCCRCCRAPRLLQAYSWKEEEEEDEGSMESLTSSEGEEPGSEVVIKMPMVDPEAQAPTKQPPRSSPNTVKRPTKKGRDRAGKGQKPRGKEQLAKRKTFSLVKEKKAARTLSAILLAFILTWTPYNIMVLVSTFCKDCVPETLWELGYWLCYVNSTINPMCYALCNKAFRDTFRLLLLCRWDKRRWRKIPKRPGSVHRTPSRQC
# Procedure, shortened: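 Actives from a duplicate 25 uM single-point screen were retested in concentration series. Binding measured as displacement of a radioligand from CHO-derived receptor preparation, 1 h incubation, filtration and scintillation counting, analysed as signal loss against DMSO.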
# [9] = molecular target: Muscarinic acetylcholine receptor M5 (Homo sapiens) (UniProt P08912); assay: NVS_GPCR_hM5: NovaScreen (NVS) G Protein-Coupled Receptor Assay for human Muscarinic, M5 Receptor (AID 2283275)
# Chain of Muscarinic acetylcholine receptor M5 (Homo sapiens) (P08912 whole entry, looked up): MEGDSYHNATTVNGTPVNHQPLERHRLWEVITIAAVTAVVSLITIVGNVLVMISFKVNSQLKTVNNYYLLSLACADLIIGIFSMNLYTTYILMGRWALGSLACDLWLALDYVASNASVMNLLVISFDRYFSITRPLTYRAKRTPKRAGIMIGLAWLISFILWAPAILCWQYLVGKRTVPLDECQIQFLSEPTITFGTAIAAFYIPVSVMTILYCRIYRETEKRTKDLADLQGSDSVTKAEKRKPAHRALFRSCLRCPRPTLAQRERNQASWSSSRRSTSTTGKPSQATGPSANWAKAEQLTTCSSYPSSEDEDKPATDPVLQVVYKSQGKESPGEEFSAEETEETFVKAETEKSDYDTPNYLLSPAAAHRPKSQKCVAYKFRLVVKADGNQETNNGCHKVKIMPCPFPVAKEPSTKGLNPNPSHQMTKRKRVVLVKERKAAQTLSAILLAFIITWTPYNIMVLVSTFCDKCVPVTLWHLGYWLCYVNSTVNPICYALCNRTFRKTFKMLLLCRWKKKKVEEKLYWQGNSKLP
# Procedure, shortened: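 Chemicals passing a primary duplicate screen at 25 uM were run as singleton concentration series, maximum 50 uM. Displacement of a specific radioligand from CHO-extracted receptor was read by filter scintillation after 1 h, relative to DMSO.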
# [10] = molecular target: human Leukotriene B4 Receptor 1 (LTB4-BLT1), LTB4R (gene 1241) (UniProt Q15722); assay: NVS_GPCR_hLTB4_BLT1: NovaScreen (NVS) G Protein-Coupled Receptor Assay for human Leukotriene B4 Receptor 1 (LTB4-BLT1) (AID 2283271)
# Procedure, shortened: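 Cell-free human neutrophil receptor preparation, 1 h exposure, radioligand binding read by filter scintillation counting. Single 25 uM duplicate screen, then concentration series topping at 50 uM; binding loss scored against DMSO baseline.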
# [11] = molecular target: Type-1 angiotensin II receptor (Homo sapiens) (UniProt P30556); assay: NVS_GPCR_hAT1: NovaScreen (NVS) G Protein-Coupled Receptor Assay for human Angiotensin II receptor type 1 (AT1) (AID 2283263)
# Procedure, shortened: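 Hits from a 25 uM duplicate screen (threshold e.g. 30% inhibition) were run in concentration-response with 50 uM top concentration. Displacement of specific radioligand from KAN-TS membrane preparations measured after 3 h by filter scintillation, DMSO as baseline.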
# [12] = molecular target: human Adrenergic, Beta 3 Receptor (Adrb3), ADRB3 (gene 155) (UniProt P13945); assay: NVS_GPCR_hAdrb3: NovaScreen (NVS) G Protein-Coupled Receptor Assay for human Adrenergic, Beta 3 Receptor (Adrb3) (AID 2283262)
# Chain of human Adrenergic, Beta 3 Receptor (Adrb3), ADRB3 (gene 155) (P13945 whole entry, looked up): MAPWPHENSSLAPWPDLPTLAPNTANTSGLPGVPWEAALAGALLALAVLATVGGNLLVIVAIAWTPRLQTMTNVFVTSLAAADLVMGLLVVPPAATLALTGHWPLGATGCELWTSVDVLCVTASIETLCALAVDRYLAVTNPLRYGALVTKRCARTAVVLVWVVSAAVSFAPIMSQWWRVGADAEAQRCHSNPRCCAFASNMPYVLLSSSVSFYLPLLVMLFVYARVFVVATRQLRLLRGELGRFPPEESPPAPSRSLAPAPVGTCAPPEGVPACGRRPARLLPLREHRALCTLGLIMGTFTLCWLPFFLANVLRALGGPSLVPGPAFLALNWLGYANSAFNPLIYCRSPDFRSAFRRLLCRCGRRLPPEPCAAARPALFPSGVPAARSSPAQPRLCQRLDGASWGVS
# Procedure, shortened: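 A cell-free filter binding assay read by scintillation counting, with displacement of a specific radioligand measured after 1 hour. The receptor source was SK-N-MC extracts (cells pretreated with isoproterenol and 8-bromo-cAMP). Compounds were first tested at 25 uM in duplicate and then in concentration series.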
# [13] = molecular target: human Dopamine Receptor D2 (DRD2), DRD2 (gene 1813) (UniProt P14416); assay: NVS_GPCR_hDRD2s: NovaScreen (NVS) G Protein-Coupled Receptor Assay for human Dopamine Receptor D2 (DRD2) (AID 2283266)
# Chain of human Dopamine Receptor D2 (DRD2), DRD2 (gene 1813) (P14416 whole entry, looked up): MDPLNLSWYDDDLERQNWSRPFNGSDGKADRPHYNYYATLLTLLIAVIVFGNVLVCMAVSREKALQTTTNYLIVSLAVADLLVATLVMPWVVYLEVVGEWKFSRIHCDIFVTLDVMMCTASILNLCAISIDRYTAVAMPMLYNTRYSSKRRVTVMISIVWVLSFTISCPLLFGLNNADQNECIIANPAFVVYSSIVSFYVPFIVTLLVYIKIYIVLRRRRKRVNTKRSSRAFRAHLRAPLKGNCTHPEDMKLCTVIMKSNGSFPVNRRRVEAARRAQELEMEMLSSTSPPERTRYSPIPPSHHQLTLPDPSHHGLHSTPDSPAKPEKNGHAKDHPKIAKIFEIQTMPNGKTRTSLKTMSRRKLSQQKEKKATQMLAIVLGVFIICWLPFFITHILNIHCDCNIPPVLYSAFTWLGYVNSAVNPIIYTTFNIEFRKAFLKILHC
# Procedure, shortened: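 Test compound (25 uM, duplicate in the primary screen; concentration series at follow-up) competed with radioligand for human DRD2 in CHO-derived membrane protein. Filter-based scintillation counting was done 1.5 hours after dosing, with loss of signal analysed against DMSO.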
# [14] = molecular target: human Endothelin Receptor Type B (ETB), EDNRB (gene 1910) (UniProt P24530); assay: NVS_GPCR_hETB: NovaScreen (NVS) G Protein-Coupled Receptor Assay for human Endothelin Receptor Type B (ETB) (AID 2283267)
# Procedure, shortened: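 Filter-based scintillation readout of radioligand displacement, 4 h, using membranes from human astrocytoma cells. Actives from a 25 uM duplicate screen were retested in concentration-response (top 50 uM) relative to DMSO baseline.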
# [15] = molecular target: Muscarinic acetylcholine receptor M2 (Homo sapiens) (UniProt P08172); assay: NVS_GPCR_hM2: NovaScreen (NVS) G Protein-Coupled Receptor Assay for human Muscarinic, M2 Receptor (AID 2283273)
# Chain of Muscarinic acetylcholine receptor M2 (Homo sapiens) (P08172 whole entry, looked up): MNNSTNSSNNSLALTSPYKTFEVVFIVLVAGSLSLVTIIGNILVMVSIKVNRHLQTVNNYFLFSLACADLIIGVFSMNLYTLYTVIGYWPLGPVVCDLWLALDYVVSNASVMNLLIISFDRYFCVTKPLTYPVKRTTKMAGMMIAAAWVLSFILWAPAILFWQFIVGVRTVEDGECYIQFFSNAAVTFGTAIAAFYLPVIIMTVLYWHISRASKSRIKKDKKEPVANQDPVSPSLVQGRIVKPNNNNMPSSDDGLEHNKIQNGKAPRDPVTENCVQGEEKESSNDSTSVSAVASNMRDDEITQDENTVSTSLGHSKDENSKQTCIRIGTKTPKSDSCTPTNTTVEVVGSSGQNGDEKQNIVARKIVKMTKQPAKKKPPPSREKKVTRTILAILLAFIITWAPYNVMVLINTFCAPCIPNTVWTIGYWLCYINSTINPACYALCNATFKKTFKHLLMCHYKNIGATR
# Procedure, shortened: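 Filter-based radiodetection read bound radioligand 1 h after dosing CHO-derived membrane protein. Single-concentration duplicates (25 uM) first, then concentration-response for actives; signal loss versus DMSO scored.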
# [16] = molecular target: human Muscarinic, M4 Receptor, CHRM4 (gene 1132) (UniProt P08173); assay: NVS_GPCR_hM4: NovaScreen (NVS) G Protein-Coupled Receptor Assay for human Muscarinic, M4 Receptor (AID 2283274)
# Procedure, shortened: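 Filter-based scintillation counting of radioligand bound to CHO-expressed human M4 preparations after 1 h; loss of signal fitted versus DMSO. Initial duplicate testing at 25 uM, concentration-response follow-up for actives.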
# [17] = molecular target: Neuropeptide Y receptor type 2 (Homo sapiens) (UniProt P49146); assay: NVS_GPCR_hNPY2: NovaScreen (NVS) G Protein-Coupled Receptor Assay for human Neuropeptide Receptor Y2 (NPY2) (AID 2283277)
# Procedure, shortened: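 Chemicals were first tested in duplicate at 25 uM, then actives in singleton concentration series to 50 uM. Tracer binding to SK-N-MC-derived protein measured cell-free after 1 h via filter scintillation; signal loss relative to DMSO.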
# [18] = molecular target: human Neurotensin Receptor (NTS), NTSR1 (gene 4923) (UniProt P30989); assay: NVS_GPCR_hNTS: NovaScreen (NVS) G Protein-Coupled Receptor Assay for human Neurotensin Receptor (NTS) (AID 2283279)
# Procedure, shortened: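 Compounds competed with a radiolabelled ligand for binding to CHO-derived human neurotensin receptor; bound signal counted after filtration, 1 h. Screened first at a single concentration of 25 uM in duplicate, then concentration series to 50 uM maximum for actives.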
# [19] = molecular target: Muscarinic acetylcholine receptor M3 (Homo sapiens) (UniProt P20309); assay: NVS_GPCR_hM3: NovaScreen (NVS) G Protein-Coupled Receptor Assay for human Muscarinic, M3 Receptor (AID 2283272)
# Procedure, shortened: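 Radioligand displacement binding on human M3 receptor in CHO-derived membranes, 1 h incubation, filter-based scintillation counting. Primary screen in duplicate at 25 uM; actives followed up in concentration series; loss of signal versus DMSO.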
smiles,measurement,setting,value
Oc1cccc(O)c1,outcome,[1],inactive
Nc1cccc2c(N)cccc12,outcome,[2],inactive
CN1CCN(c2ccccc2/C=C2\SCCN(c3ccc(Cl)c(Cl)c3)C2=O)CC1,AC50,[3],0.199 µM (active)
same,AC50,[2],6.97 µM (active)
c1ccc2cc3c(ccc4ccccc43)cc2c1,AC50,[4],35.5 µM (active)
Cc1oc(-c2ccccc2)nc1CCOc1ccc(C[C@H](Nc2ccccc2C(=O)c2ccccc2)C(=O)O)cc1,AC50,[5],13.6 µM (active)
same,outcome,[4],inactive
same,AC50,[6],35.5 µM (active)
same,AC50,[7],12.1 µM (active)
same,outcome,[8],inactive
same,outcome,[9],inactive
same,outcome,[2],inactive
NC(=O)N1C(=O)C(C(=O)c2cc(Cl)cs2)c2cc(F)c(Cl)cc21 (configuration not stated),AC50,[5],25 µM (active)
same,outcome,[7],inactive
O=c1c(-c2ccc(O)cc2)coc2cc(O)ccc12,outcome,[10],inactive
O=C(O)Cc1cc(I)c(Oc2cc(I)c(O)c(I)c2)c(I)c1,outcome,[11],inactive
CC[C@H](c1ccc(O)cc1)[C@@H](CC)c1ccc(O)cc1,outcome,[5],inactive
same,outcome,[12],inactive
same,AC50,[13],6.99 µM (active)
CC(=O)CC(C)(C)O,outcome,[12],inactive
same,outcome,[14],inactive
CC(=O)NC1(c2cccc(F)c2)CCN(CC[C@@]2(c3ccc(Cl)c(Cl)c3)CN(c3ccccc3)C(=O)CO2)CC1,AC50,[12],34.2 µM (active)
same,AC50,[4],13.2 µM (active)
same,AC50,[13],11 µM (active)
same,AC50,[7],14.8 µM (active)
same,AC50,[15],8.68 µM (active)
same,AC50,[16],13.9 µM (active)
same,AC50,[9],10.6 µM (active)
same,AC50,[2],0.00268 µM (active)
CCCCC(CC)COC(=O)CCCCC(=O)OCC(CC)CCCC (configuration not stated),outcome,[17],inactive
CC(C)(C)CC(C)(C)c1ccc(O)c(-n2nc3ccccc3n2)c1,AC50,[18],19.4 µM (active)
Cc1cc(CCN2CCN(c3nsc4ccccc34)CC2)cc2c1NC(=O)CC2(C)C,AC50,[2],5.07 µM (active)
CCCOc1sc(C(=O)N2CCC(c3cc(CN)ccc3F)CC2)c(C)c1Br,AC50,[5],8.34 µM (active)
same,AC50,[3],7.53 µM (active)
same,AC50,[12],33.5 µM (active)
same,AC50,[4],16.9 µM (active)
same,AC50,[13],9.42 µM (active)
same,AC50,[6],18.2 µM (active)
same,AC50,[7],3.56 µM (active)
same,AC50,[8],8.67 µM (active)
same,AC50,[19],11.3 µM (active)
same,AC50,[15],12.2 µM (active)
same,AC50,[16],11.1 µM (active)
same,AC50,[9],4.84 µM (active)
same,AC50,[1],13.5 µM (active)
same,AC50,[2],7.85 µM (active)
CC1=C(/C=C/C(C)=C/C=C/C(C)=C/C(=O)O)C(C)(C)CCC1,AC50,[4],1.8 µM (active)

# Source: PubChem BioAssay (EPA / NIEHS)
